Screening results (PubChem)
MITF inh = inhibitors of human MITF; O75030; AlphaScreen MITF homodimerization, bead proximity signal; inhibition, % at 2.6 µM; hit rate 0.91% among 650,000; in the data active means inhibition above about 50%;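 further: 0% = vehicle wells with protein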
TEAD-YAP block = TEAD-YAP interaction inhibition; HEK-TIYL cells, TEAD-Gal4/YAP UAS-luciferase luminescence; inhibition, % at 9.12 µM; hit rate 1.4% among 640,000; AID 1259422; in the data active means inhibition above about 32%;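 further: 0% = median of test compound wells and 100% = reference inhibitor wells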
GPR151 activ = activators of human GPR151 | PathHunter beta-arrestin GPR151 cells, luminescence | activation, % at 11.2 µM | hit rate 1% among 650,000 | AID 1508602; in the data active means activation above about 4.9%;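 further: 0% = median of compound wells and 100% = cells with positive control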
Target sequence (Q8TDV0 whole entry, looked up): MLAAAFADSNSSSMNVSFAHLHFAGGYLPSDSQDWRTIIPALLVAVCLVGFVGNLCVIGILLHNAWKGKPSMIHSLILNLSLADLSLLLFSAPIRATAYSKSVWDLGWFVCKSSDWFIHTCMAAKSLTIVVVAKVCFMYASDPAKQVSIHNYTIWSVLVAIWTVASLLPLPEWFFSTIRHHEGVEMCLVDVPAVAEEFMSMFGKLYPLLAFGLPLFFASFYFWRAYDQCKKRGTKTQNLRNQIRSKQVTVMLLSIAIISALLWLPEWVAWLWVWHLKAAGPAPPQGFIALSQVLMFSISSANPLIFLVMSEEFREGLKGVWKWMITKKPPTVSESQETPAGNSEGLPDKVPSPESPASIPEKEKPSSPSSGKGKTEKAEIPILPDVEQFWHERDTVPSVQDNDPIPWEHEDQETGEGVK
FBW7 activator = activators of human E3 ligase FBW7; AlphaScreen FBW7–phospho-cyclin E peptide binding, activator screen; normalized activity (activation), % at 26.1 µM; hit rate 0.13% among 650,000; in the data active means normalized activity above about 1.9%;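 further: purified mutant Fbw7 with reduced substrate affinity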
* marks the source's active call; other numbers are inactive results. Most compounds without a hit are left out; they make up all but 3.5% or so of the library.

SMILES	MITF inh	TEAD-YAP block	GPR151 activ	FBW7 activator
CCn1c(N/N=C/c2cc(Br)ccc2OC)nc2c1c(=O)[nH]c(=O)n2C	10	-2	0	0
CCOc1cc(/C=N/N=C(N)N)ccc1OCc1ccccc1	6	40*	1	0
Cc1cnc(Nc2cccnc2)nc1NCc1ccccc1	3	33*	4	0
Cc1ccc2c(c1)C(c1ccc(N3CCOCC3)cc1)=NNC(c1cccnc1)=N2	-5	3	0	0
Cc1onc(-c2ccccc2Cl)c1C(=O)Nc1ccccc1C(=O)Nc1ccccc1	-13	33*	2	0
CCc1ccc(N(CC(=O)OC)S(C)(=O)=O)cc1	14	4	1	1
O=C(NC1CCCCCC1)c1ccc(Cl)cc1Cl	10	33*	-1	0
COc1ccc(-c2ccc(OCCCN(C)C)nc2)cc1	7	-8	-1	0
CN(C)S(=O)(=O)NNC(=O)c1c[nH]c2ccccc12	-5	-4	0	0
c1ccc(-c2cc(N3CCc4ccccc4C3)nc(-c3cccnc3)n2)nc1	5	0	2	0
N=C1/C(=C/c2cccn2-c2cc([N+](=O)[O-])ccc2Cl)C(=O)N=C2SC=CN12	8	36*	-1	0
N#Cc1ccc(C(=O)Nc2ccc(F)cc2)c(F)c1	-4	-29	0	0
O=C(Nc1ccc(-c2cn3ccccc3n2)cc1)c1ccccc1	19	-25	-6	1
O=C(Nc1ccccc1Br)c1cc([N+](=O)[O-])ccc1N1CCOCC1	-9	50*	1	0
CCOC(=O)c1sc2ncnc(Nc3ccc(C)cc3C)c2c1C	4	55*	0	0
COc1ccc(S(=O)(=O)Oc2cccc3ccc(C)nc23)cc1OC	10	9	4	1.9*
Cc1cc(NC(=O)CCc2ccc(C)o2)no1	5	5	0	0
O=C(O)CCc1ccc(-c2cnn3c(NCc4ccco4)ccnc23)cc1	19	33*	-4	1
CC1(C)CC(=O)c2cc(OCC(=O)NCc3ccc(F)cc3Cl)ccc2O1	-9	4	0	0
FC(F)(F)c1cccc(CNc2nc(Nc3cccnc3)nc3c2ncn3-c2ccsc2)c1	10	56*	0	0
C/C(=N\Nc1cc(-n2cc(C)cn2)ncn1)c1ccccc1	4	-10	0	0
N/C(=N\N=C\c1c(O)ccc2ccccc12)c1ccccn1	11	60*	-2	-1
O=C(Nc1ccc([N+](=O)[O-])cc1[N+](=O)[O-])c1ccccc1	19	-2	0	0
CC(C)c1ccccc1OCC(=O)Nc1nccs1	-2	4	-1	0
CC(=O)NCCC(=O)N1CCN(c2ccc(F)cc2)CC1	-11	-6	-1	0
SMILES	MITF inh	TEAD-YAP block	GPR151 activ	FBW7 activator
CN1CCN(C(=O)CN(c2cccc(Cl)c2)S(=O)(=O)c2ccc(Cl)cc2)CC1	11	-3	1	0
c1cncc(Nc2nc(NCCN3CCOCC3)c3ncn(-c4ccsc4)c3n2)c1	-3	51*	1	0
Oc1cccc(-c2cnn3c(NCc4ccccn4)ccnc23)c1	14	56*	-1	-1
CCc1ccc(OCC(=O)Nc2nccs2)cc1	8	86*	-3	0
COc1ccc(-n2cccc2/C=C2\NC(=O)N(CC(=O)Nc3ccccc3)C2=O)cc1	9	-3	2	0
O=C(O)CCCNC(=O)Cc1c[nH]c2ccccc12	-7	-5	1	0
CCc1c(C(=O)N/N=C/c2cccc(OC)c2O)nnn1-c1nonc1N	20	74*	0	0
O=C(NCCc1ccc(O)cc1)c1cccc(-c2ccc(N3CCOCC3)nc2)n1	-2	46*	-1	0
COc1ccc(CCNc2nc(-c3ccc(OC)nc3)ncc2C)cc1	4	41*	-2	0
COc1cc(SC)ccc1C(=O)Nc1nc2c(s1)CCCC2	5	98*	-7	0
COc1cc(CNc2ccc(N(C)C)cc2)ccc1OCC(=O)NC(C)(C)C	15	37*	1	0
Cc1cc(C=C2C(=O)N(C)C(=S)N(C)C2=O)c(C)n1-c1ccc(Cl)c(C(=O)O)c1	68*	3	-1	0
CC(C)n1cnc2c(NCc3nc4ccccc4[nH]3)nc(Nc3ccc(-n4ccnc4)cc3)nc21	13	46*	-1	0
